Reference: PubChem BioAssay (NCI)
The panel holds about 79,000 compounds, 15% with a hit somewhere; the sample as a whole holds those more often. The source made the active and inactive calls. Cut-off read from the data, not from the text of the source: active = growth inhibition above about 70%; inactive = the rest.

Tests used:
[1] = NCI Yeast Anticancer Drug Screen. Data for the rad50 strain (AID 155);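 note: 0% = growth of vehicle-only cultures of the same strain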; conditions: S. cerevisiae rad50 strain growth inhibition, stronger effect = higher value
How it was run: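 Growth of the mutant yeast was measured after compound exposure and referenced to vehicle-treated cultures.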

[2] = NCI Yeast Anticancer Drug Screen. Data for the mec2-1 strain (AID 157); conditions: S. cerevisiae mec2-1 strain, stronger effect = higher value
How it was run: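 Cells of the genetically defined mec2-1 yeast strain are incubated with test compound. Inhibition of growth is calculated against vehicle-treated controls.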

[3] = NCI Yeast Anticancer Drug Screen. Data for the sgs1 mgt1 strain (AID 161);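 note: 0% = growth of cultures given vehicle only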; conditions: S. cerevisiae sgs1 mgt1 strain, stronger effect = higher value
How it was run: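 Inhibition of yeast growth, normalised to vehicle-treated controls, is reported for a strain bearing genetic alterations in DNA damage repair.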

[4] = NCI Yeast Anticancer Drug Screen. Data for the cln2 rad14 strain (AID 165);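 note: 0% = growth equal to vehicle treated cultures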; conditions: S. cerevisiae cln2 rad14 strain, stronger effect = higher value
How it was run: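 The screen exposed genetically defined yeast (cln2 rad14) to test compounds and scored growth inhibition relative to vehicle-treated controls.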

[5] = NCI Yeast Anticancer Drug Screen. Data for the bub3 strain (AID 167); conditions: S. cerevisiae bub3 mutant strain, stronger effect = higher value
How it was run: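 Whole-cell yeast assay. The mutant strain was incubated with compounds, and growth inhibition was determined by comparison with vehicle-treated cells.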

[6] = NCI Yeast Anticancer Drug Screen. Data for the mlh1 rad18 strain (AID 175); conditions: S. cerevisiae mlh1 rad18 strain growth inhibition, stronger effect = higher value
How it was run: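 Compound-treated yeast growth, normalised to vehicle controls. Strain bears defined DNA repair mutations.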

[7] = at 5.0 µM (retest, dose inferred, filed as 0.5)
[8] = at 50.0 µM (retest, dose inferred, filed as 5.0)

Measured: growth inhibition

Clc1cccc2c(-c3ccccc3)c3cccc(Cl)c3cc12
inactive: [1]; [7] 4% | [1]; [8] 45% | [1]; at 50.0 µM 58.8% | [2]; [7] 3% | [2]; [8] 50% | [2]; at 50.0 µM 39.6% | [3]; [7] 8% | [3]; [8] 35% | [3]; at 50.0 µM 42.2% | [4]; [7] 6% | [4]; [8] 54% | [4]; at 50.0 µM 50.9% | [5]; [7] -2% | [5]; [8] 51% | [5]; at 50.0 µM 36.2% | [6]; [7] 1% | [6]; [8] 68%
active: [6]; at 50.0 µM 91.4%

O=C(CC(O)(C(F)(F)F)C(F)(F)Cl)CC(O)(C(F)(F)F)C(F)(F)Cl (configuration not stated)
active: [1]; [7] 94% | [1]; [8] 88% | [1]; at 50.0 µM 99.3% | [2]; [7] 92% | [2]; [8] 99% | [2]; at 50.0 µM 99.4% | [3]; [7] 91% | [3]; [8] 99% | [3]; at 50.0 µM 99.7% | [4]; [7] 89% | [4]; [8] 99% | [4]; at 50.0 µM 99% | [5]; [7] 86% | [5]; [8] 99% | [5]; at 50.0 µM 99.5% | [6]; [7] 94% | [6]; [8] 99% | [6]; at 50.0 µM 99.4%

O=C(c1ccccc1)c1ccc(Br)cc1O
inactive: [1]; [7] -3% | [1]; [8] 21% | [1]; at 50.0 µM 57% | [2]; [7] -9% | [2]; [8] 12% | [2]; at 50.0 µM 21.9% | [3]; [7] -4% | [3]; [8] 33% | [3]; at 50.0 µM 31.8% | [4]; [7] -5% | [4]; [8] 9% | [4]; at 50.0 µM 28.1% | [5]; [7] -12% | [5]; [8] -11% | [5]; at 50.0 µM 38.1% | [6]; [7] 1% | [6]; [8] 8% | [6]; at 50.0 µM 68.8%

COc1ccc(/C(Cl)=C(\c2ccc(OCCN(C)C)cc2)c2ccc(OC(=O)C(C)(C)C)cc2)cc1
active: [1]; at 50.0 µM 91.8% | [2]; at 50.0 µM 92% | [3]; at 50.0 µM 92.3% | [5]; at 50.0 µM 89.4% | [6]; at 50.0 µM 90%
inactive: [1]; [7] 23% | [1]; [8] 23% | [2]; [7] 17% | [2]; [8] 17% | [3]; [7] 18% | [3]; [8] 18% | [4]; [7] 10% | [4]; [8] 10% | [4]; at 50.0 µM 60.4% | [5]; [7] 20% | [5]; [8] 20% | [6]; [7] 1% | [6]; [8] 1%

CN(C)CC1CCC2=C(C1=O)C(c1ccc(Cl)c(Cl)c1)C1=C(CCC(CN(C)C)C1=O)O2 (configuration not stated)
inactive: [1]; [7] 14% | [1]; [8] 11% | [2]; [7] -4% | [2]; [8] -13% | [2]; at 50.0 µM 49.9% | [3]; [7] -5% | [3]; [8] 19% | [3]; at 50.0 µM 47.6% | [4]; [7] 6% | [4]; [8] -3% | [4]; at 50.0 µM -17.2% | [5]; [7] -5% | [5]; [8] 2% | [5]; at 50.0 µM 3.75% | [6]; [7] 4% | [6]; [8] 1% | [6]; at 50.0 µM 48.5%
active: [1]; at 50.0 µM 75.5%

N#CC(NNC(=O)c1ccccc1O)c1c(O)ccc2ccccc12 (configuration not stated)
active: [1]; at 50.0 µM 74.3% | [5]; [8] 79% | [6]; [8] 82%
inactive: [1]; [7] -4% | [1]; [8] 59% | [2]; [7] 22% | [2]; [8] 51% | [2]; at 50.0 µM 38.9% | [3]; [7] -5% | [3]; [8] 50% | [3]; at 50.0 µM 61.9% | [4]; [7] 16% | [4]; [8] 62% | [4]; at 50.0 µM 41.4% | [5]; [7] 17% | [5]; at 50.0 µM 56.1% | [6]; [7] 4% | [6]; at 50.0 µM 51.5%

O=C(COC(=O)C(c1ccccc1)c1ccccc1)c1ccc(Br)cc1
inactive: [1]; [7] -2% | [1]; [8] 28% | [1]; at 50.0 µM 45.9% | [2]; [7] -1% | [2]; [8] 23% | [2]; at 50.0 µM 11% | [3]; [7] 0% | [3]; [8] 35% | [3]; at 50.0 µM -4.25% | [4]; [7] -5% | [4]; [8] 28% | [4]; at 50.0 µM 11.1% | [5]; [7] 10% | [5]; [8] 62% | [6]; [7] -1% | [6]; [8] 27% | [6]; at 50.0 µM 20.9%
active: [5]; at 50.0 µM 88%

CN(C)CC[N+](C)(C)Cc1ccc(C[N+](C)(C)CC[N+](C)(C)Cc2ccc(CCl)cc2)cc1
inactive: [1]; [7] 0% | [1]; [8] 0% | [2]; [7] -39% | [2]; [8] -1% | [3]; [7] -1% | [3]; [8] 2% | [4]; [7] 1% | [4]; [8] 2% | [5]; [7] -6% | [5]; [8] 2% | [6]; [7] -1% | [6]; [8] -1%
active: [1]; at 50.0 µM 99% | [2]; at 50.0 µM 98% | [3]; at 50.0 µM 97.9% | [4]; at 50.0 µM 96% | [5]; at 50.0 µM 97.8% | [6]; at 50.0 µM 98.7%

N#C/C(=C\NC(=S)Nc1cc(Cl)ccc1Cl)c1nc2ccccc2s1
inactive: [1]; [7] 21% | [1]; [8] 25% | [1]; at 50.0 µM 34.2% | [2]; [7] 7% | [2]; [8] 21% | [2]; at 50.0 µM 15.1% | [3]; [7] 2% | [3]; [8] 4% | [3]; at 50.0 µM 10.1% | [4]; [7] 20% | [4]; [8] 29% | [4]; at 50.0 µM 39.6% | [5]; [7] 7% | [5]; [8] 19% | [5]; at 50.0 µM 37.4% | [6]; [7] 21% | [6]; [8] 12% | [6]; at 50.0 µM 27.1%
